# Data as given in the supplement of paper PMC4466140.
# Tests used:
# Assay in all cases: SPOT peptide array binding signal intensity (averaged, normalized) (arbitrary units (background-subtracted, floor 0; scale differs between SH3 domains)); higher = stronger binding of the SH3 domain to the peptide
# AgAbp1 = target: AgAbp1
# Method in brief: (§1)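 SH3 domains from four yeast species were expressed as GST fusions in E. coli BL21(DE3) and purified on glutathione Sepharose. Each was incubated at 10 μg/ml overnight at 4°C in TBS-based blocking buffer on cellulose membranes bearing synthetic 15-mer peptides, in which serines replaced cysteines. Bound protein was detected with anti-GST antibody, an HRP anti-mouse secondary and luminol, then imaged and quantified with Genespotter. The binding signal is the normalized, background-subtracted spot intensity averaged over replicates, in arbitrary units that are not the same from one domain to another.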
# AgBbc1 = target: AgBbc1
# Method in brief: as §1
# AgBem1-D1 = target: AgBem1-D1
# Method in brief: as §1
# AgBzz1-D1 = target: AgBzz1-D1
# Method in brief: as §1
# AgBzz1-D2 = target: AgBzz1-D2
# Method in brief: as §1
# AgCyk3 = target: AgCyk3
# Method in brief: as §1
# AgFus1 = target: AgFus1
# Method in brief: as §1
# AgHof1 = target: AgHof1
# Method in brief: as §1
# AgHse1 = target: AgHse1
# Method in brief: as §1
# AgLsb1 = target: AgLsb1
# Method in brief: as §1
# AgLsb4 = target: AgLsb4
# Method in brief: as §1
# AgMyo5 = target: AgMyo5
# Method in brief: as §1
# AgNbp2 = target: AgNbp2
# Method in brief: as §1
# AgRvs167 = target: AgRvs167
# Method in brief: as §1
# AgSho1 = target: AgSho1
# Method in brief: as §1
# AgSla1-D1-D2 = target: AgSla1-D1-D2
# Method in brief: as §1
# AgSla1-D3 = target: AgSla1-D3
# Method in brief: as §1
# CaAbp1-D1 = target: CaAbp1-D1
# Method in brief: as §1
# CaAbp1-D2 = target: CaAbp1-D2
# Method in brief: as §1
# CaBbc1 = target: CaBbc1
# Method in brief: as §1
# CaBem1-D1 = target: CaBem1-D1
# Method in brief: as §1
# CaBzz1-D1 = target: CaBzz1-D1
# Method in brief: as §1
# CaBzz1-D2 = target: CaBzz1-D2
# Method in brief: as §1
# CaCyk3 = target: CaCyk3
# Method in brief: as §1
# CaFus1 = target: CaFus1
# Method in brief: as §1
# CaHof1 = target: CaHof1
# Method in brief: as §1
# CaHse1 = target: CaHse1
# Method in brief: as §1
# CaLsb1 = target: CaLsb1
# Method in brief: as §1
# CaLsb4 = target: CaLsb4
# Method in brief: as §1
# CaMyo5 = target: CaMyo5
# Method in brief: as §1
# CaNbp2 = target: CaNbp2
# Method in brief: as §1
# CaRvs167 = target: CaRvs167
# Method in brief: as §1
# CaRvs167-3 = target: CaRvs167-3
# Method in brief: as §1
# CaSho1 = target: CaSho1
# Method in brief: as §1
# CaSla1-D1-D2 = target: CaSla1-D1-D2
# Method in brief: as §1
# CaSla1-D3 = target: CaSla1-D3
# Method in brief: as §1
# ScAbp1 = target: ScAbp1
# Method in brief: as §1
# ScBbc1 = target: ScBbc1
# Method in brief: as §1
# ScBem1-D1 = target: ScBem1-D1
# Method in brief: as §1
# ScBzz1-D1 = target: ScBzz1-D1
# Method in brief: as §1
# ScBzz1-D2 = target: ScBzz1-D2
# Method in brief: as §1
# ScCyk3 = target: ScCyk3
# Method in brief: as §1
# ScFus1 = target: ScFus1
# Method in brief: as §1
# ScHof1 = target: ScHof1
# Method in brief: as §1
# ScHse1 = target: ScHse1
# Method in brief: as §1
# ScLsb1 = target: ScLsb1
# Method in brief: as §1
# ScLsb2 = target: ScLsb2
# Method in brief: as §1
# ScLsb3 = target: ScLsb3
# Method in brief: as §1
# ScLsb4 = target: ScLsb4
# Method in brief: as §1
# ScMyo3 = target: ScMyo3
# Method in brief: as §1
# ScMyo5 = target: ScMyo5
# Method in brief: as §1
# ScNbp2 = target: ScNbp2
# Method in brief: as §1
# ScPex13 = target: ScPex13
# Method in brief: as §1
# ScRvs167 = target: ScRvs167
# Method in brief: as §1
# ScSho1 = target: ScSho1
# Method in brief: as §1
# ScSla1-D1-D2 = target: ScSla1-D1-D2
# Method in brief: as §1
# ScSla1-D3 = target: ScSla1-D3
# Method in brief: as §1
# SpAbp1-D1 = target: SpAbp1-D1
# Method in brief: as §1
# SpBbc1 = target: SpBbc1
# Method in brief: as §1
# SpBzz1-D1 = target: SpBzz1-D1
# Method in brief: as §1
# SpBzz1-D2 = target: SpBzz1-D2
# Method in brief: as §1
# SpCyk3 = target: SpCyk3
# Method in brief: as §1
# SpHof1 = target: SpHof1
# Method in brief: as §1
# SpHof1-2 = target: SpHof1-2
# Method in brief: as §1
# SpHof1-3 = target: SpHof1-3
# Method in brief: as §1
# SpHse1 = target: SpHse1
# Method in brief: as §1
# SpLsb1 = target: SpLsb1
# Method in brief: as §1
# SpLsb4 = target: SpLsb4
# Method in brief: as §1
# SpMyo1 = target: SpMyo1
# Method in brief: as §1
# SpNbp2 = target: SpNbp2
# Method in brief: as §1
# SpPex13 = target: SpPex13
# Method in brief: as §1
# SpRvs167 = target: SpRvs167
# Method in brief: as §1
# SpSla1-D1-D2 = target: SpSla1-D1-D2
# Method in brief: as §1
# SpSla1-D3 = target: SpSla1-D3
# Method in brief: as §1
binder,measurement,setting,value
GKKVRPLLVLLLSRA,SPOT peptide array binding signal intensity,AgAbp1,≤ 0
same,SPOT peptide array binding signal intensity,AgBbc1,≤ 0
same,SPOT peptide array binding signal intensity,AgBem1-D1,≤ 0
same,SPOT peptide array binding signal intensity,AgBzz1-D1,23.5
same,SPOT peptide array binding signal intensity,AgBzz1-D2,2
same,SPOT peptide array binding signal intensity,AgCyk3,5
same,SPOT peptide array binding signal intensity,AgFus1,3030
same,SPOT peptide array binding signal intensity,AgHof1,0.5
same,SPOT peptide array binding signal intensity,AgHse1,1180
same,SPOT peptide array binding signal intensity,AgLsb1,≤ 0
same,SPOT peptide array binding signal intensity,AgLsb4,702
same,SPOT peptide array binding signal intensity,AgMyo5,≤ 0
same,SPOT peptide array binding signal intensity,AgNbp2,280
same,SPOT peptide array binding signal intensity,AgRvs167,1.5
same,SPOT peptide array binding signal intensity,AgSho1,795
same,SPOT peptide array binding signal intensity,AgSla1-D1-D2,≤ 0
same,SPOT peptide array binding signal intensity,AgSla1-D3,1
same,SPOT peptide array binding signal intensity,CaAbp1-D1,208
same,SPOT peptide array binding signal intensity,CaAbp1-D2,134
same,SPOT peptide array binding signal intensity,CaBbc1,0.5
same,SPOT peptide array binding signal intensity,CaBem1-D1,≤ 0
same,SPOT peptide array binding signal intensity,CaBzz1-D1,45
same,SPOT peptide array binding signal intensity,CaBzz1-D2,8
same,SPOT peptide array binding signal intensity,CaCyk3,9
same,SPOT peptide array binding signal intensity,CaFus1,3530
same,SPOT peptide array binding signal intensity,CaHof1,1.5
same,SPOT peptide array binding signal intensity,CaHse1,120
same,SPOT peptide array binding signal intensity,CaLsb1,≤ 0
same,SPOT peptide array binding signal intensity,CaLsb4,7.5
same,SPOT peptide array binding signal intensity,CaMyo5,≤ 0
same,SPOT peptide array binding signal intensity,CaNbp2,1520
same,SPOT peptide array binding signal intensity,CaRvs167,28.3
same,SPOT peptide array binding signal intensity,CaRvs167-3,50.8
same,SPOT peptide array binding signal intensity,CaSho1,562
same,SPOT peptide array binding signal intensity,CaSla1-D1-D2,≤ 0
same,SPOT peptide array binding signal intensity,CaSla1-D3,28
same,SPOT peptide array binding signal intensity,ScAbp1,3.5
same,SPOT peptide array binding signal intensity,ScBbc1,≤ 0
same,SPOT peptide array binding signal intensity,ScBem1-D1,≤ 0
same,SPOT peptide array binding signal intensity,ScBzz1-D1,18
same,SPOT peptide array binding signal intensity,ScBzz1-D2,104
same,SPOT peptide array binding signal intensity,ScCyk3,41
same,SPOT peptide array binding signal intensity,ScFus1,1690
same,SPOT peptide array binding signal intensity,ScHof1,≤ 0
same,SPOT peptide array binding signal intensity,ScHse1,1540
same,SPOT peptide array binding signal intensity,ScLsb1,≤ 0
same,SPOT peptide array binding signal intensity,ScLsb2,≤ 0
same,SPOT peptide array binding signal intensity,ScLsb3,97
same,SPOT peptide array binding signal intensity,ScLsb4,≤ 0
same,SPOT peptide array binding signal intensity,ScMyo3,≤ 0
same,SPOT peptide array binding signal intensity,ScMyo5,≤ 0
same,SPOT peptide array binding signal intensity,ScNbp2,237
same,SPOT peptide array binding signal intensity,ScPex13,≤ 0
same,SPOT peptide array binding signal intensity,ScRvs167,9.67
same,SPOT peptide array binding signal intensity,ScSho1,1560
same,SPOT peptide array binding signal intensity,ScSla1-D1-D2,≤ 0
same,SPOT peptide array binding signal intensity,ScSla1-D3,5.5
same,SPOT peptide array binding signal intensity,SpAbp1-D1,52.5
same,SPOT peptide array binding signal intensity,SpBbc1,0.5
same,SPOT peptide array binding signal intensity,SpBzz1-D1,21.5
same,SPOT peptide array binding signal intensity,SpBzz1-D2,≤ 0
same,SPOT peptide array binding signal intensity,SpCyk3,7
same,SPOT peptide array binding signal intensity,SpHof1,157
same,SPOT peptide array binding signal intensity,SpHof1-2,27.8
same,SPOT peptide array binding signal intensity,SpHof1-3,758
same,SPOT peptide array binding signal intensity,SpHse1,1200
same,SPOT peptide array binding signal intensity,SpLsb1,≤ 0
same,SPOT peptide array binding signal intensity,SpLsb4,41
same,SPOT peptide array binding signal intensity,SpMyo1,3.75
same,SPOT peptide array binding signal intensity,SpNbp2,1290
same,SPOT peptide array binding signal intensity,SpPex13,3
same,SPOT peptide array binding signal intensity,SpRvs167,6.83
same,SPOT peptide array binding signal intensity,SpSla1-D1-D2,1
same,SPOT peptide array binding signal intensity,SpSla1-D3,≤ 0
GTIARPLFLVVLFFI,SPOT peptide array binding signal intensity,AgAbp1,≤ 0
same,SPOT peptide array binding signal intensity,AgBbc1,1.25
same,SPOT peptide array binding signal intensity,AgBem1-D1,33
same,SPOT peptide array binding signal intensity,AgBzz1-D1,18
same,SPOT peptide array binding signal intensity,AgBzz1-D2,13.5
same,SPOT peptide array binding signal intensity,AgCyk3,8
same,SPOT peptide array binding signal intensity,AgFus1,1900
same,SPOT peptide array binding signal intensity,AgHof1,0.75
same,SPOT peptide array binding signal intensity,AgHse1,428
same,SPOT peptide array binding signal intensity,AgLsb1,≤ 0
same,SPOT peptide array binding signal intensity,AgLsb4,580
same,SPOT peptide array binding signal intensity,AgMyo5,0.5
same,SPOT peptide array binding signal intensity,AgNbp2,57
same,SPOT peptide array binding signal intensity,AgRvs167,1.33
same,SPOT peptide array binding signal intensity,AgSho1,338
same,SPOT peptide array binding signal intensity,AgSla1-D1-D2,≤ 0
same,SPOT peptide array binding signal intensity,AgSla1-D3,1.75
same,SPOT peptide array binding signal intensity,CaAbp1-D1,56.5
same,SPOT peptide array binding signal intensity,CaAbp1-D2,28.5
same,SPOT peptide array binding signal intensity,CaBbc1,2
same,SPOT peptide array binding signal intensity,CaBem1-D1,15.5
same,SPOT peptide array binding signal intensity,CaBzz1-D1,88
same,SPOT peptide array binding signal intensity,CaBzz1-D2,23.5
same,SPOT peptide array binding signal intensity,CaCyk3,10
same,SPOT peptide array binding signal intensity,CaFus1,3640
same,SPOT peptide array binding signal intensity,CaHof1,16.5
same,SPOT peptide array binding signal intensity,CaHse1,126
same,SPOT peptide array binding signal intensity,CaLsb1,1.25
same,SPOT peptide array binding signal intensity,CaLsb4,≤ 0
same,SPOT peptide array binding signal intensity,CaMyo5,4.5
